What all share (assay): PBM; 200 nM protein, PBS
What all share (conditions): dsDNA, one strand shown

The target of assay [1] is HOXA4 (Homo sapiens, UniProt Q00056 201-287, W262R).
The target of assay [2] is HOXA4 (Homo sapiens, UniProt Q00056 201-287, R217L).
For assay [3], the target named is HOXA4 (Homo sapiens, UniProt Q00056 201-287).
Assay [4] addresses HOXA4 (Homo sapiens, UniProt Q00056 201-287, W262F).
For assay [5], the target named is HOXD13 (Homo sapiens, UniProt P35453 263-343).

Data on 19 sequences can be found in paper PMC11006913.

HOXA4 (Homo sapiens, UniProt Q00056 201-287, W262F), sequence (Q00056 201-287 W262F): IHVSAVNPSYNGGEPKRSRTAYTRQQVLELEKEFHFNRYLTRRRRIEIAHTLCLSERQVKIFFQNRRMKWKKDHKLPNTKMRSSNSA
HOXA4 (Homo sapiens, UniProt Q00056 201-287, R217L), sequence (Q00056 201-287 R217L): as the sequence (Q00056 201-287 W262F) above, with R17L, F62W counted along it
HOXA4 (Homo sapiens, UniProt Q00056 201-287), sequence (Q00056 201-287): as the sequence (Q00056 201-287 W262F) above, with F62W counted along it
HOXA4 (Homo sapiens, UniProt Q00056 201-287, W262R), sequence (Q00056 201-287 W262R): as the sequence (Q00056 201-287 W262F) above, with F62R counted along it
HOXD13, sequence (P35453 263-343): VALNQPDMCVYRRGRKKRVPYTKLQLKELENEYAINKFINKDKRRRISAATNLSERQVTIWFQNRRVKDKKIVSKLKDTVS

As for CATGATTA, the binding signal in assay [1] is 10.4 upbm affinity estimate (log intensity, higher = more binding, comparable within an allelic series); in assay [2] it was 11.4 upbm affinity estimate (log intensity, higher = more binding, comparable within an allelic series); in assay [3], 12.6 upbm affinity estimate (log intensity, higher = more binding, comparable within an allelic series); in assay [4], 10.8 upbm affinity estimate (log intensity, higher = more binding, comparable within an allelic series).
Turning to CACCCTGG, the binding signal was 9.95 upbm affinity estimate (log intensity, higher = more binding, comparable within an allelic series) in assay [1]; 9.74 upbm affinity estimate (log intensity, higher = more binding, comparable within an allelic series) in assay [2]; 9.78 upbm affinity estimate (log intensity, higher = more binding, comparable within an allelic series) in assay [3]; 9.87 upbm affinity estimate (log intensity, higher = more binding, comparable within an allelic series) in assay [4].
On to CCGGCACG, for which the binding signal is 9.89 upbm affinity estimate (log intensity, higher = more binding, comparable within an allelic series) in assay [1]; 9.91 upbm affinity estimate (log intensity, higher = more binding, comparable within an allelic series) in assay [2]; 9.85 upbm affinity estimate (log intensity, higher = more binding, comparable within an allelic series) in assay [3]; 9.93 upbm affinity estimate (log intensity, higher = more binding, comparable within an allelic series) in assay [4].
Take ACCTGCCG: the binding signal in assay [1] was 9.93 upbm affinity estimate (log intensity, higher = more binding, comparable within an allelic series); in assay [2], 9.82 upbm affinity estimate (log intensity, higher = more binding, comparable within an allelic series); in assay [3] it was 9.98 upbm affinity estimate (log intensity, higher = more binding, comparable within an allelic series); in assay [4] it was 9.88 upbm affinity estimate (log intensity, higher = more binding, comparable within an allelic series).
In the case of AAGCTAAT, the binding signal in assay [1] is 10.3 upbm affinity estimate (log intensity, higher = more binding, comparable within an allelic series); in assay [3], 12.3 upbm affinity estimate (log intensity, higher = more binding, comparable within an allelic series).
On to AACGAATT, for which the binding signal in assay [1] is 10.3 upbm affinity estimate (log intensity, higher = more binding, comparable within an allelic series); in assay [3], 11.6 upbm affinity estimate (log intensity, higher = more binding, comparable within an allelic series).
As to AGGGCGAG, the binding signal is 9.83 upbm affinity estimate (log intensity, higher = more binding, comparable within an allelic series) in assay [1]; 9.74 upbm affinity estimate (log intensity, higher = more binding, comparable within an allelic series) in assay [2]; 9.74 upbm affinity estimate (log intensity, higher = more binding, comparable within an allelic series) in assay [3]; 9.91 upbm affinity estimate (log intensity, higher = more binding, comparable within an allelic series) in assay [4].
On to AGTAATTC, for which the binding signal in assay [1] is 10.4 upbm affinity estimate (log intensity, higher = more binding, comparable within an allelic series); in assay [3], 11.6 upbm affinity estimate (log intensity, higher = more binding, comparable within an allelic series).
Consider AATTGTTC, for which the binding signal was 10.4 upbm affinity estimate (log intensity, higher = more binding, comparable within an allelic series) in assay [1] and 11.9 upbm affinity estimate (log intensity, higher = more binding, comparable within an allelic series) in assay [3].
As for ACCCGTAG, the binding signal is 9.8 upbm affinity estimate (log intensity, higher = more binding, comparable within an allelic series) in assay [1]; 9.7 upbm affinity estimate (log intensity, higher = more binding, comparable within an allelic series) in assay [2]; 9.84 upbm affinity estimate (log intensity, higher = more binding, comparable within an allelic series) in assay [3]; 9.82 upbm affinity estimate (log intensity, higher = more binding, comparable within an allelic series) in assay [4].
Consider CCTGGGCG, for which the binding signal in assay [1] was 9.75 upbm affinity estimate (log intensity, higher = more binding, comparable within an allelic series); in assay [2] it was 9.75 upbm affinity estimate (log intensity, higher = more binding, comparable within an allelic series); in assay [3], 9.75 upbm affinity estimate (log intensity, higher = more binding, comparable within an allelic series); in assay [4], 9.8 upbm affinity estimate (log intensity, higher = more binding, comparable within an allelic series).
Consider AGCTCCCC, for which the binding signal was 9.71 upbm affinity estimate (log intensity, higher = more binding, comparable within an allelic series) in assay [1]; 9.69 upbm affinity estimate (log intensity, higher = more binding, comparable within an allelic series) in assay [2]; 9.78 upbm affinity estimate (log intensity, higher = more binding, comparable within an allelic series) in assay [3]; 9.81 upbm affinity estimate (log intensity, higher = more binding, comparable within an allelic series) in assay [4].
Consider CACGGTGC, for which the binding signal in assay [1] was 9.98 upbm affinity estimate (log intensity, higher = more binding, comparable within an allelic series); in assay [2], 9.8 upbm affinity estimate (log intensity, higher = more binding, comparable within an allelic series); in assay [3], 9.75 upbm affinity estimate (log intensity, higher = more binding, comparable within an allelic series); in assay [4], 9.86 upbm affinity estimate (log intensity, higher = more binding, comparable within an allelic series).
For the sequence AATCCCCC, the binding signal is 9.83 upbm affinity estimate (log intensity, higher = more binding, comparable within an allelic series) in assay [1]; 9.86 upbm affinity estimate (log intensity, higher = more binding, comparable within an allelic series) in assay [2]; 9.87 upbm affinity estimate (log intensity, higher = more binding, comparable within an allelic series) in assay [3]; 9.73 upbm affinity estimate (log intensity, higher = more binding, comparable within an allelic series) in assay [4].
In the case of GAGTAATA, the binding signal is 10.3 upbm affinity estimate (log intensity, higher = more binding, comparable within an allelic series) in assay [1]; 10.9 upbm affinity estimate (log intensity, higher = more binding, comparable within an allelic series) in assay [5]; 11.7 upbm affinity estimate (log intensity, higher = more binding, comparable within an allelic series) in assay [3].
Regarding GGCGAGCC, the binding signal is 9.78 upbm affinity estimate (log intensity, higher = more binding, comparable within an allelic series) in assay [1]; 9.59 upbm affinity estimate (log intensity, higher = more binding, comparable within an allelic series) in assay [2]; 9.66 upbm affinity estimate (log intensity, higher = more binding, comparable within an allelic series) in assay [3]; 9.76 upbm affinity estimate (log intensity, higher = more binding, comparable within an allelic series) in assay [4].
As for CACACCGG, the binding signal is 9.76 upbm affinity estimate (log intensity, higher = more binding, comparable within an allelic series) in assay [1]; 9.68 upbm affinity estimate (log intensity, higher = more binding, comparable within an allelic series) in assay [2]; 9.76 upbm affinity estimate (log intensity, higher = more binding, comparable within an allelic series) in assay [3]; 9.81 upbm affinity estimate (log intensity, higher = more binding, comparable within an allelic series) in assay [4].
Regarding CAATCACG, the binding signal in assay [1] was 10.3 upbm affinity estimate (log intensity, higher = more binding, comparable within an allelic series); in assay [2] it was 10.8 upbm affinity estimate (log intensity, higher = more binding, comparable within an allelic series); in assay [3], 11.2 upbm affinity estimate (log intensity, higher = more binding, comparable within an allelic series); in assay [4], 10.5 upbm affinity estimate (log intensity, higher = more binding, comparable within an allelic series).
For CAGGGGGA, the binding signal is 9.68 upbm affinity estimate (log intensity, higher = more binding, comparable within an allelic series) in assay [1]; 9.64 upbm affinity estimate (log intensity, higher = more binding, comparable within an allelic series) in assay [2]; 9.87 upbm affinity estimate (log intensity, higher = more binding, comparable within an allelic series) in assay [3]; 9.7 upbm affinity estimate (log intensity, higher = more binding, comparable within an allelic series) in assay [4].
